Screening data: PubChem BioAssay, National Center for Advancing Translational Sciences (NCATS)
DT40 TDP1 CPT: DT40-hTDP1 cell growth loss with CPT | chicken DT40 Tdp1-/-;hTDP1 cells + 20 nM CPT, ATP luminescence, 48 h | Potency, µM (top dose mostly 46.2 µM), for the others: at the top dose activity change, negative = growth inhibition, usual class: inhibitors | hit rate 12% among 420,000; further: potency means the concentration at half of the fitted maximal effect; on the % scale 0 is the no-effect control and ±100 the full control effect; nearly all actives have a fitted effect of over 55% in size
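Cell growth measured by CellTiter-Glo luminescence after a minimum 48 h, 37 C compound exposure with 20 nM CPT in Tdp1-knockout DT40 cells stably expressing hTDP1, seeded 400/well; qHTS titration format.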
TGFb SMAD3 inh: blocks TGF-b signaling. HepG2 CAGA-GFP TGF-b/SMAD3 reporter, GFP fluorescence, 18 h; TGF-beta stimulated, 500 pg/mL final. AID 588855. hit rate 1.2% among 410,000. Potency, µM (doses to about 46.1 µM), for inactives: at the top dose activity, negative = inhibition, hits mostly inhibitors; further: potency means the concentration at half of the fitted maximal effect; on the % scale 0 is the no-effect control and ±100 the full control effect; nearly all actives have a fitted effect of over 65% in size
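GFP signal (ex488/em500-530) from TGF-beta-stimulated HEPG2 CAGA-GFP cells, 500 pg/mL final, 18 h at 37 degrees C in DMEM plus 1% FBS, normalized to unstimulated and DMSO-stimulated controls.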
TDP1 cell noCPT: qHTS for Inhibitors of human tyrosyl-DNA phosphodiesterase 1 (TDP1): qHTS in cells in absence of CPT. DT40 Tdp1-/- hTDP1 cells, no CPT, ATP luminescence, 48 h. Potency, µM (series often up to 46.2 µM), for inactives: at the top dose activity change, negative = growth inhibition, usual class: inhibitors. hit rate 15% among 420,000. AID 686978, 2013; further: potency means the concentration at half of the fitted maximal effect; on the % scale 0 is the no-effect control and ±100 the full control effect; nearly all actives have a fitted effect of over 55% in size
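Growth kinetics read by CellTiter-Glo luminescence after ≥48 hr at 37 °C. Cells: DT40 Tdp1-/- stably carrying human TDP1, 400 per well, compound exposure in the absence of CPT (DMSO vehicle).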
IL1B secr inh: inflammasome signaling inhibition, IL-1 beta readout; THP-1 LPS/ATP IL-1B secretion, AlphaLISA, 16 h; active compounds read low; activity change, % at 57.5 µM; hit rate 4.7% among 360,000; in the data active means activity change below about -50%; inconclusive means mostly about -30% to -49%; further: on the % scale 0 is the no-effect control and ±100 the full control effect
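THP-1 cells pretreated 1 hr with compounds (up to 57.5 uM final), then stimulated with LPS (250 ng/mL final) plus ATP (1.25 mM final); secreted IL-1B measured by AlphaLISA after 16 hr, decreased signal indicating inhibition.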
S-ASM inh: blocks human secretory acid sphingomyelinase | Potency, µM (top dose mostly 57.5 µM), for the others: at the highest dose activity change, negative = inhibition, hits mostly inhibitors | P17405 | hit rate 0.006% among 340,000 | placental ASM, HMU-PC fluorogenic substrate, 60 min | AID 504937; further: potency means the concentration at half of the fitted maximal effect
Target sequence (P17405 47-631 limits assumed): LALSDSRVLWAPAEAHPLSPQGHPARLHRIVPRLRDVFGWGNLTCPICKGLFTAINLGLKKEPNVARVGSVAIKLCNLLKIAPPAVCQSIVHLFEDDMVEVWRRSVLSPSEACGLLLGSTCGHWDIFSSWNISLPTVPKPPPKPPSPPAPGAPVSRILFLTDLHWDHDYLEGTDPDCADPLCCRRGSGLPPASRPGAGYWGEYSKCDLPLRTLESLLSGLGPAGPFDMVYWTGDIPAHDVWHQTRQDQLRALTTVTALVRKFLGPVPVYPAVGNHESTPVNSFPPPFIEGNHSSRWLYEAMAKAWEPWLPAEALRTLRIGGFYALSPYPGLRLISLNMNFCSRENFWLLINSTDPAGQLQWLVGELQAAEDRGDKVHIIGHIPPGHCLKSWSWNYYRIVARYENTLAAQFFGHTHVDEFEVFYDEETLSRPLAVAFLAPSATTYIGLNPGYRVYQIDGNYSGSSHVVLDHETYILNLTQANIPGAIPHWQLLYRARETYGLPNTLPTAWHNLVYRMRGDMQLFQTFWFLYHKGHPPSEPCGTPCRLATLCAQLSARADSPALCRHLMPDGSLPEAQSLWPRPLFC
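HMU-PC0 cleavage (9 uM final) by human placental ASM, 60 min at 37 °C following 10 min compound exposure at RT; stopped at pH 10, fluorescence Ex 386/Em 447 nm.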
HepG2 tox: kills HepG2 cells in TGF-b inhibitor counter-screen. HepG2 CAGA-GFP viability, ATP luminescence, 18 h. Potency, µM (series often up to 46.1 µM), for inactives: at the top dose activity change, negative = cytotoxicity, actives largely listed as cytotoxic. hit rate 0.76% among 410,000; further: potency means the concentration at half of the fitted maximal effect
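CellTiter-Glo luminescence gave cytotoxicity after 18 hours at 37 degrees C. The cells were HepG2 CAGA-GFP in 1% FBS DMEM, stimulated with 500 pg/mL TGF-beta after compound addition. %Activity was normalised to no-cell wells (complete cell-killing) and DMSO (no toxicity), and curves were fitted and classified.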
* = called active by the depositor; i = inactive; ? = inconclusive; / = no result shown; ! = not active in a repeat; [ ] = remark or other dose. Hits are enriched below; roughly 19% of the tested compounds scored in any of these assays. Unless noted, the call rests on the fitted dose curve; in most records, active means well fitted curve in the direction sought with a large enough effect; inconclusive means small, poorly fitted or top-dose-only effect, or another doubt; inactive means no such curve, though single readings can be large; an effect the other way counts as inactive or inconclusive.

SMILES	DT40 TDP1 CPT	TGFb SMAD3 inh	TDP1 cell noCPT	IL1B secr inh	S-ASM inh	HepG2 tox
CCC(=O)N1CCc2cc(S(=O)(=O)NC(CC(C)C)C(=O)NCc3cccc(OC)c3)ccc21 (stereo unspecified)	-2.5%	0.6%	-14.0%	/	/	-3.0%
CCN(CC(=O)NC(C)C)C(=O)[C@@H](NC(=O)c1ccco1)C(C)C	19.4%	0.0%	-10.3%	-2.4	-2.0%	-11.1%
CC1CCN(c2ccc(-c3nc(-c4ccccc4)no3)cc2[N+](=O)[O-])CC1	?	5.3%	?	/	/	-9.5%
O=C(CSC1CN(C(c2ccccc2)c2ccccc2)C1)N/N=C/c1ccccc1	16.4µM*	-21.7%	?	-22.8	-0.7%	i
Cc1ccc(NC(=O)c2sc3nc(C)nc(N4CCN(c5ccccn5)CC4)c3c2C)c(C)c1	-26.1%	-33.4%	?	-60.2*	-4.4%	-4.6%
N#Cc1ccc(OCC(O)CN2CCN(CC(O)COc3ccc(C#N)cc3)CC2)cc1 (stereo unspecified)	?	-0.4%	25.9µM*	15.9	6.6%	0.6%
CCCNC(=O)C1CCN(S(=O)(=O)c2ccc(-c3nn[nH]n3)cc2)CC1	11.6µM*	13.4%	0.0103µM*	14.3	-0.5%	-8.1%
COc1ccc(C(=O)N2CC(=O)Nc3ccc(C)cc3C2c2ccccc2)c(OC)c1 (stereo unspecified)	?	-4.3%	?	/	/	-66.6%
CCc1ccc(Sc2cc(C(=O)NCCCN3CCCC(C)C3)c3ccccc3n2)cc1 (stereo unspecified)	?	?	?	/	/	-56.6%
BrC(/C=C\c1ccccc1)=N/Nc1nc(N2CCOCC2)nc(N2CCOCC2)n1	7.31µM*	?	10.3µM*	-6.2	-0.9%	-51.3%
CC(C)NS(=O)(=O)c1ccc(OCC(=O)N2CCN(c3cccc(Cl)c3)CC2)cc1	14.6µM*	?	23.1µM*	/	/	-27.9%
COc1ccc(-c2cc(C(=O)NCCc3ccc(S(N)(=O)=O)cc3)c3ccccc3n2)cc1	-21.2%	18.4%	?	-7.2	84.9%	-17.5%
C=CCOC(=O)C1=C(C)NC(SCC(=O)N(CC)CC)=C(C#N)C1c1ccco1 (stereo unspecified)	-11.5%	-3.5%	?	-12.6	-1.4%	2.6%
Cc1ccc(N=Nc2ccc(O)c(/C=N\NC(=O)c3ccc(N)cc3)c2)cc1C	10.3µM*	-2.4%	13µM*	86.5	-1.0%	-21.5%
O=C(CCCC(=O)OCC(=O)c1ccc(Cl)cc1)NC1CCCCC1	-18.1%	-7.5%	-0.1%	14.2	1.1%	-6.5%
COc1cc([N+](=O)[O-])ccc1NC(=O)N1CCC2(CC1)Nc1cc(F)ccc1-n1cccc12	?	6.7%	?	/	/	11.4%
CCCCNC(=O)c1ccc2nc(CC)c(N(C)Cc3cccs3)n2c1	18.4µM*	-0.3%	?	-74.0*	/	-22.0%
CCOC(=O)c1ccc(CNC(=O)Cn2nnc(-c3ccc(C)cc3)n2)o1	-13.5%	9.8%	-9.5%	-1.0	0.3%	-24.9%
COc1cccc(C(=O)N2c3ccc(C)cc3C(C)(c3ccccc3)CC2(C)C)c1 (stereo unspecified)	?	?	23.1µM*	/	/	-8.5%
Cc1c(C(=O)N2CCN(c3ccccc3F)CC2)sc2ncn(CC(=O)N3CCOCC3)c(=O)c12	-2.8%	6.9%	-28.0%	-2.3	-0.5%	-7.8%
Cc1cccc(N(C)c2nc3ccc(C)cc3n3cnnc23)c1	?	?	16.4µM*	/	/	-20.7%
O=C(OCCC12CC3CC(CC(C3)C1)C2)c1ccc(NCc2cc(O)ccc2O)cc1	1.84µM*	?	2.06µM*	-120.6*	-22.7%	-89.8%
Oc1cccc(NC(=S)N=Nc2c(O)[nH]c3ccc(Br)cc23)c1	?	?	?	-5.5	?	-105.2%
CCOC(=O)C(=O)N(C)c1c(CC)nc2c(OCCC3CCCCC3)cccn12	?	-6.6%	18.4µM*	-24.5	/	-21.0%
NC(=S)Nc1cccc(F)c1	5.1%	7.6%	-5.6%	7.6	6.8%	-1.8%
SMILES	DT40 TDP1 CPT	TGFb SMAD3 inh	TDP1 cell noCPT	IL1B secr inh	S-ASM inh	HepG2 tox
COc1ccccc1N1N=C(c2ccc([N+](=O)[O-])cc2)CC1c1ccccc1 (stereo unspecified)	?	29.8%	?	-14.6	-14.2%	-10.3%
Cc1cc(NC(=O)c2ccc(NC(=O)C3CCCO3)cc2)ccc1Br (stereo unspecified)	?	-23.6%	23.1µM*	59.2	1.0%	-17.4%
O=C(CSc1nnc(COc2ccc(Cl)cc2)o1)N1CCCC1	-29.1%	-0.2%	?	-0.1	-4.1%	-1.1%
O=C(NCCS(=O)(=O)N1CCN(c2ccccc2F)CC1)C1CC(=O)N(c2ccccc2)C1 (stereo unspecified)	-5.7%	0.8%	-6.8%	8.4	-1.3%	6.9%
COc1cccc(Cc2nc3ccccc3nc2SCC(=O)N2CCCc3ccccc32)c1	18.4µM*	-13.4%	?	/	/	-13.8%
COC(=O)c1ccc(C2C=C(c3ccc(Cl)cc3)Nc3nc4ccccc4n32)cc1 (stereo unspecified)	9.2µM*	?	8.2µM*	/	/	-29.2%
Cc1cccc(N2CCN(C(=O)CSc3ccc4c(c3)OCCO4)CC2)c1C	-20.6%	?	-24.5%	-11.1	5.3%	-25.9%
CCOC(=O)c1cnc(-n2nc(C)cc2C)nc1NC(C)c1ccccc1 (stereo unspecified)	4.61µM*	-3.5%	4.61µM*	-8.6	-14.6%	-8.3%
Clc1ccc(-c2nc3ccccc3n2OCc2ccccc2)cc1	20.6µM*	20.1%	20.6µM*	11.0	-10.3%	3.4%
N#CC1C(=O)c2ccccc2C1c1ccccc1 (stereo unspecified)	?	?	?	-103.7*	7.1%	14.1µM*
CC(C)(C)CN1C(N)=NC[C@H]1Cc1ccc(O)cc1	?	-2.8%	?	12.4	1.7%	-10.5%
CCSc1nc2cc(OC)c(OC)cc2c(=O)n1CCc1ccccc1	16.4µM*	6.0%	20.6µM*	12.5	-10.2%	4.6%
Cc1ccc(C)c(CN2CCCN(CC(=O)Nc3ccc(C)c(C)c3)S2(=O)=O)c1	?	?	16.4µM*	/	/	-27.7%
CSc1ccc(-c2cc3c(c4c2ccn4C)C2CCC3O2)cc1 (stereo unspecified)	?	?	?	-2.1	/	-33.6%
